Screening results deposited in PubChem by National Center for Advancing Translational Sciences (NCATS).
The list is not random: actives were taken first. Their share in the collection is about 3.8%.
GLS inh = blocks human kidney-isoform glutaminase activity | Potency, µM (titrated, usually from 45.5 µM), inactives show at the top dose activity change, negative = inhibition, actives largely listed as inhibitors | O94925 | GLS enzymatic activity, qHTS titration | 410,000 tested, 0.21% active | AID 624170
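Assay buffer: 45 mM KH2PO4 pH 8.2, 0.02% Tween-20. hKGA acts on L-glutamine (1 mM solution added); product glutamate is reported by an oxidase/peroxidase Amplex Red coupling, with fluorescence taken at baseline and 30 min.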
TrxR1 inh = rat TrxR1 inhibition; AID 588453; recombinant rTrxR1, NADPH fluorescence consumption, selenite substrate; 390,000 tested, 1% active; O89049; Potency, µM (doses to about 114 µM), without a hit: at the highest dose activity change, negative = inhibition, usual class: inhibitors; also: nearly all actives have a fitted effect of over 65% in size
Target sequence (O89049 whole entry, looked up): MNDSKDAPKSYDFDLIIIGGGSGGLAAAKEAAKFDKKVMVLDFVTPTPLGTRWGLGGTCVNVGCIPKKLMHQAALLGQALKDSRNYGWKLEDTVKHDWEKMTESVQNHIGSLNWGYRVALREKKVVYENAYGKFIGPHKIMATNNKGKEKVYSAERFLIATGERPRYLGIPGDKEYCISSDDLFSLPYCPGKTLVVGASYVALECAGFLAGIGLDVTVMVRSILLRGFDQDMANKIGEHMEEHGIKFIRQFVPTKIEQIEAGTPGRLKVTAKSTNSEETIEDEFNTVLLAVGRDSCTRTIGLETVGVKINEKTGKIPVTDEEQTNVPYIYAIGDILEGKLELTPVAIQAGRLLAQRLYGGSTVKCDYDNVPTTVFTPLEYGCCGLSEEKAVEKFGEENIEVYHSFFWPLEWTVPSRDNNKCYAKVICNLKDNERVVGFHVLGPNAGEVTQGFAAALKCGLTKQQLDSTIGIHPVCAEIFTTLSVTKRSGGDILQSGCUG
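Rat TrxR1 (90 nM in the dispensed reagent) was pre-reduced with 400 uM NADPH for 5 min at room temperature, then incubated with compound for 15 min. After 400 uM selenite was added, NADPH fluorescence (Ex 340/Em 450 nm) was followed for 8 min.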
VDR inhibitor = vitamin D3 receptor (human) inhibition; AID 504847; VDR-SRC2-3 peptide fluorescence polarization, 2 h; Potency, µM, for inactives: max response, negative = inhibition, actives largely listed as inhibitors; 400,000 tested, 0.93% active
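Signal is fluorescence polarization, reporting how far test compounds block the interaction of VDR with the SRC2-3 coregulator peptide after a 2 h room-temperature incubation.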
Sfp PPTase inh = Sfp phosphopantetheinyl transferase inhibition; Q9F4F7; Biochemical Sfp PPTase activity, qHTS; Potency, µM, for the others: largest response in the series, negative = inhibition, usual class: inhibitors; 310,000 tested, 3.5% active;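 also: the enzyme is Sfp with the accession as filed and its product quenches rhodamine fluorescence; 0% = enzyme reaction without inhibitor and -100% = no enzyme wells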
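Fluorescence-quenching assay: 15 nM Sfp-PPTase preincubated 15 min at room temperature with compound, then 5 uM rhodamine-CoA and 12.5 uM BHQ-2-labelled YbbR peptide added. Fluorescence (ex 525/em 598 nm) read at start and after 30 min; difference gives rate.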
KAT2A inh = GCN5L2 (KAT2A) acetyltransferase inhibition; Q92830; GCN5L2 HAT assay, ThioGlo1 CoA-SH fluorescence; Potency, µM (titrated, usually from 58.9 µM), for the others: top-dose activity change, negative = inhibition, hits mostly inhibitors; 390,000 tested, 0.21% active
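qHTS, 1536-well. 20nM enzyme, pH 7.5 HEPES/EDTA/Tween-20 buffer; 15 min compound preinc., RT. Start: 75uM H3(1-25), 70uM AcCoA, 50uM ThioGlo1. Read Ex340/Em540 at t=0 (autofluorescence flag) and t=20 min.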
TrxR1 substrate = rat thioredoxin reductase 1 substrate activity | purified TrxR1 substrate turnover, NADPH consumption readout | 390,000 tested, 0.01% active | Potency, µM (highest dose often 114 µM), for inactives: at the top dose activity change, negative = substrate turnover | AID 588456; also: nearly all actives have a fitted effect of over 50% in size
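Rat TrxR1, dispensed at 90 nM, was prereduced with 400 uM NADPH (final) for 5 min at ~22 deg C, then incubated with compound 15 min before 400 uM selenite. A first-read NADPH fluorescence drop versus no-compound background flagged substrates.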
The depositor's hits bear a star; i = inactive; ? = inconclusive; · = not tested or not shown; ! = repeats disagree; [ ] = dose if it differs, or a comment. Calls follow the shape of the dose curve; as a rule, active = well fitted curve in the direction sought with a large enough effect; inconclusive = small, poorly fitted or top-dose-only effect, or another doubt; inactive = no such curve, though single readings can be large; an effect the other way counts as inactive or inconclusive. Unless noted, % is scaled to controls: 0 for no effect and ±100 for the full control effect; potency is read from the fitted curve at half-maximal effect.

SMILES | GLS inh | TrxR1 inh | VDR inhibitor | Sfp PPTase inh | KAT2A inh | TrxR1 substrate
CC(=O)c1ccc(N(C(=O)Cn2nnc3ccccc32)C(C(=O)NC2CCCCC2)c2cn(C)nc2C)cc1 (configuration not stated) | 1.8% | 17.6% | 30.0% | -4.6% | -7.6% | 2.8%
CCOC(=O)/C(=N\Nc1ncnc2ccccc12)c1ccc(OC)cc1 | -11.2% | 2.6% | 1.7% | -19.1% | -8.2% | -10.5%
COc1cccc(NC(=O)CNC(=O)N2CC(=O)Nc3ccccc32)c1 | -6.4% | 10.7% | 0.6% | 18.5% | 0.5% | 7.7%
CC1CCN(C(=O)/C(=C/c2ccccc2Cl)c2ccccc2)CC1 | -6.0% | 6.9% | -1.4% | 79.4µM* | -8.4% | 2.0%[57.1 µM]
Cn1c(O)c(N=Nc2nc(-c3ccccc3)cs2)c2ccccc21 | -1.2% | 3.2% | -2.4% | 56.2µM* | 1.0% | 0.5%
COc1ccc(C2C=C(c3ccc(Br)s3)Nc3ncnn32)cc1OC (configuration not stated) | · | · | · | 56.2µM* | ? | ·
CC(C)c1ccc(NC(=S)NC2CCCCCC2)cc1 | -0.2% | 8.8% | -5.0% | 9.8% | -14.1% | -3.3%
Cn1ccnc1Sc1cc(NCCCO)c([N+](=O)[O-])c2nonc12 | 5.6% | ? | 20µM* | ? | -1.6% | 9.1%[57.1 µM]
COc1ccc(C(C)=O)cc1COC(=O)CNC(=O)c1ccc(Cl)cc1 | -2.6% | ? | -19.2% | 12.1% | -2.7% | 6.4%
CCOC(=S)N/C(=N\S(=O)(=O)c1ccccc1)c1ccccc1 | -8.1% | -15.8% | -29.1% | 17.8µM* | -3.3% | 3.8%
Cc1ccc(-c2cc[n+](Cc3ccccc3)cc2)cc1 | ? | -3.4%[57.1 µM] | ? | 14.6% | -4.6% | 26.1%[57.1 µM]
O=C(CSc1ccccn1)Nc1ccc2c(c1)oc1ccccc12 | -7.4% | -10.2% | -4.0% | -4.8% | -4.7% | -6.2%
COc1ccc(-n2nnnc2Sc2ccc(S(=O)(=O)N3CCOCC3)cn2)cc1 | 1.0% | -29.0% | ? | 44.7µM* | -5.6% | -10.8%
COc1cccc(-n2nc(C#N)c(Cl)cc2=O)c1 | -5.9% | 3.98µM* | 31.6µM* | 2.1% | -1.4% | 5.3%[57.1 µM]
O=C(O)c1cc(N(Cc2ccccc2O)Cc2ccccc2O)ccc1O | · | 39.8µM* | ? | 56.2µM* | · | 1.2%
NN1C(=O)/C(=C\c2ccco2)SC1=S | -2.9% | -60.7% | 21.7% | 3.16µM* | -19.0% | -11.1%
Cc1c(C)c2ccc(OCC(=O)NC(Cc3c[nH]c4ccc(O)cc34)C(=O)O)c(C)c2oc1=O (configuration not stated) | 11.2µM* | -11.6% | -11.8% | 6.1% | -2.1% | 0.9%
Cc1cccc(C(=O)c2c(N)sc3c2CCCC3)c1 | 5.8% | ? | -22.0% | 44.7µM* | -6.5% | -6.4%
COc1cccc(C2CC(=O)N3CN(c4cccc(Cl)c4C)CSC3=C2C#N)c1OC (configuration not stated) | 6.7% | ? | 22.4µM* | 3.55µM* | 22.4µM* | 2.5%[57.1 µM]
O=C(NCc1ccco1)c1cnn2c(C(F)(F)F)cc(-c3ccccc3)nc12 | -0.1% | 18.4% | -3.0% | 25.1µM* | -1.4% | 16.1%
CON/C=C(\C=Nc1ccc(C(F)(F)F)cc1)c1ncc(C(F)(F)F)cc1Cl | 1.4% | 0.9% | -9.4% | 19.5% | -11.3% | -12.0%
CCOC(=O)Nc1ccc2c(c1)N(C(=O)CCN(CC)CC)c1ccccc1S2=O (configuration not stated) | -16.0% | 28.2µM* | ? | 6.2% | -14.5% | 5.2%[57.1 µM]
COc1ccc(OC)c(C2CC(=O)N3CN(c4cccc(Cl)c4)CSC3=C2C#N)c1 (configuration not stated) | -21.5% | -38.2% | 50.1µM* | 10µM* | 25.1µM* | 5.6%[57.1 µM]
Nc1nc2ccc(Br)cc2s1 | 0.7% | · | · | · | · | ·
COC(=O)C(N)CS (configuration not stated) | · | · | 17.8µM* | -95.6% | -24.2% | ·
SMILES | GLS inh | TrxR1 inh | VDR inhibitor | Sfp PPTase inh | KAT2A inh | TrxR1 substrate
O=C(CSc1nnc(NC(=O)C2CC(=O)N(c3ccc(F)cc3)C2)s1)NCc1ccco1 (configuration not stated) | 17.0% | 31.6µM* | 79.4µM* | -22.0% | -8.9% | 7.4%
Cc1ccc(N2CC(=O)N(c3ccc(C)cc3)CC2=O)cc1 | 2.7% | 26.0%[57.1 µM] | 4.9% | 27.6% | -3.8% | 12.8%[57.1 µM]
O=C(/C=C/c1ccc(OC(F)F)cc1)OCC(=O)N1CCC(c2ccccc2)=N1 | -1.5% | 24.6% | -8.5% | · | -9.0% | 0.3%
CC(C)C(C(=O)O)N1C(=O)/C(=C/C=C/c2ccco2)SC1=S (configuration not stated) | ? | 31.6µM* | -31.5% | 20µM* | ? | ?
O=C(/C=C/c1ccc(O)c(O)c1)O[C@H](Cc1ccc(O)c(O)c1)C(=O)O | · | · | · | 50.1µM* | -15.7% | ·
CC1CCN(C(=O)CSc2nnc(CN3CCOCC3)n2-c2ccccc2)CC1 | 1.6% | -5.2% | -7.7% | 70.8µM* | -3.7% | 6.6%
O=C(Nc1cccc(F)c1)N1CCC(n2c(=O)[nH]c3ccccc32)CC1 | -2.2% | 17.4% | -2.8% | 9.8% | -0.8% | 3.5%
C=C(C)C(=O)N1CC2(CC(c3cccc(NC(=O)COc4ccc(Cl)cc4)c3)=NO2)C[C@@H]1C(N)=O (some centres not stated) | 9.8% | 5.4%[57.1 µM] | -19.6% | 1.6% | -17.9% | -6.4%
O=C(NCc1cccs1)Nc1cccs1 | 9.0% | -14.8% | 12.5% | 17.8µM* | -0.6% | -0.9%
CC(=O)O[C@@H]1CC2C(C)(C)C(=O)C=C[C@]2(C)C2CC[C@]3(C)C(=CC[C@H]3C3CO[C@@H](C(C)(C)O)[C@H](O)C3)[C@@]21C (some centres not stated) | · | · | -15.9% | 89.1µM* | · | ·
Cc1ccc(NC(=S)NNC(=S)NC2CCCCC2)cc1 | ? | -5.2%[57.1 µM] | ? | 39.8µM* | -6.4% | 5.3%[57.1 µM]
CCCCCCCCCCCCCCNCCO | -2.5% | · | 0.7% | -14.7% | 2.2% | ·
CCOc1ccc(C2NC(=O)c3c(COC)cc(C)nc3N2Cc2ccccc2)cc1OC (configuration not stated) | -16.8% | 5.7% | 3.7% | · | -6.6% | 72.4%
NS(=O)(=O)c1ccc(NC(=S)NCc2ccc3c(c2)OCO3)cc1 | -0.9% | -41.1% | 0.5% | 20µM* | -27.1% | -13.9%[57.1 µM]
COC(=O)Cc1c(C)c2ccc3c(c2oc1=O)CN(Cc1ccc(C)cc1)CO3 | 23.4% | 35.5µM* | 6.1% | · | ? | i
COc1ccc(Br)cc1CNC(=O)CCSCc1ccc(C)cc1 | -4.7% | 21.2%[57.1 µM] | 4.6% | · | -2.8% | 2.7%[57.1 µM]
O=C(COC(=O)c1ccc(S(=O)(=O)NCc2ccco2)cc1)Nc1ccccc1 | 3.8% | -12.9% | 13.4% | · | 1.3% | -1.4%
COc1ccc(Nc2nnc(C)c(=O)[nH]2)cc1 | 11.4% | 6.4% | -12.3% | 15.5% | -0.9%[0.501 µM] | -3.4%
CCCc1cc(C(=O)Nc2sc(C)c(CC)c2C#N)no1 | 10.1% | 17.5%[57.1 µM] | ? | 56.2µM* | -16.9% | -6.8%
